High-throughput results deposited in PubChem by Broad Institute.
In the library only some 4.1% were active in any assay of this set; here they are far more common.
PglD DTNB = inhibitors of Campylobacter jejuni PglD acetyltransferase | purified PglD enzyme, DTNB colorimetric CoA detection | inhibition, % at 12.5 µM | actives 0.098% (n = 360,000) | AID 602405; in the data active = inhibition above about 16%, passing the limit was not always enough; inconclusive = no clear call, values can overlap the other calls
NSD2 HMT inh = inhibitors of human histone methyltransferase NSD2; NSD2 peptide methylation, AlphaScreen, 120 min; inhibition, % at 12.5 µM; actives 0.54% (n = 310,000); AID 743445; in the data active = inhibition above about 50%
ALR inh = human ALR oxidase inhibition via reduced H2O2; P55789; purified ALR, DTT oxidation, H2O2 HRP-luminol luminescence; inhibition, % (test concentration not listed); actives 3.8% (n = 290,000); AID 485317;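 active = mean replicate inhibition above about 79%, with every replicate also reaching it, limit read from the data; inconclusive = only one of the two criteria met; inactive = mean below limit and not every replicate reaching it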
Target sequence (P55789 whole entry, looked up): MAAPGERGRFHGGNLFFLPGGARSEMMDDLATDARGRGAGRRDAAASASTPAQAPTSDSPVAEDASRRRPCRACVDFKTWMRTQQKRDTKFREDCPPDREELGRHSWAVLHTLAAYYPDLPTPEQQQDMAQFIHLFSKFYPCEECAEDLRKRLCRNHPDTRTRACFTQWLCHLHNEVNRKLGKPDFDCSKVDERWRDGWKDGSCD
CASP6 VEID inh = blocks human caspase-6 cleavage activity; inhibition, % at 12.5 µM; actives 0.53% (n = 350,000); AID 686996; purified caspase-6, Z-VEID-R110 cleavage fluorescence; P55212;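 active = mean inhibition across replicates at least about 35%, with every replicate also reaching that limit, limit read from the data; inconclusive = only one of the two criteria met; inactive = neither criterion met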
Target sequence (P55212 24-179 limits assumed): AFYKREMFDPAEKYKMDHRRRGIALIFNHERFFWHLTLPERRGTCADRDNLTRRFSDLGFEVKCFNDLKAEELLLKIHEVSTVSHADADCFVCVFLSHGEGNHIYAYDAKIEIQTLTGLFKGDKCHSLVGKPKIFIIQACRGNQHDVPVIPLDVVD
Target sequence (P55212 194-293 limits assumed): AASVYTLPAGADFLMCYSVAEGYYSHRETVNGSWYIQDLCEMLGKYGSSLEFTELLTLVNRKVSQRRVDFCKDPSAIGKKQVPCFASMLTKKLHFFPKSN
HIV Env fusion = HIV envelope-mediated fusion inhibition | HeLa-JRFL Env/CEM21 cell fusion, luciferase | inhibition, % at 12.3 µM | actives 1.1% (n = 360,000) | AID 651610;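 active = mean replicate inhibition score of at least 50 and every replicate individually at or above 50; inconclusive = only one of the two criteria met; inactive = mean below 50 and not all replicates reaching 50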
F508del corr = correctors of CFTR F508del function in bronchial epithelial cells | CFBE cells, YFP halide quenching; stimulated with forskolin plus potentiator P3; % fluorescence drop versus neutral controls | activity (quench increase), % at 7.58 µM | actives 0.36% (n = 350,000) | AID 720511;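 active = mean added fluorescence quench of at least 8% versus neutral control, with both replicates also reaching 8%; inconclusive = only one of the mean or replicate conditions met; inactive = mean below 8% and not both replicates reaching 8%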;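 note: cells transiently co-express mutant CFTR-F508del with the halide-sensitive YFP; corrector assay measuring rescue of mutant channel to the surface after 24 h compound exposure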
PglD inh SP = blocks Campylobacter jejuni PglD acetyltransferase activity; shares compounds with PglD DTNB; inhibition, % at 20 µM; 320 tested, under 10 active; Purified C. jejuni PglD, DTNB absorbance 412 nm; AID 743156;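 active = mean inhibition across replicates of at least 20% with every single replicate also at 20% or more; inconclusive = mean inhibition at least 20% but some replicate falls below 20%; inactive = mean inhibition under 20% and not all replicates reach it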;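 note: initial rate of CoA release by acetyl transfer from AcCoA to the UDP-4-amino sugar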
Numbers stand for hits; 0 = inactive; ? = inconclusive; - = not tested or not shown; [ ] = another dose, or the depositor's remark.

SMILES	PglD DTNB	NSD2 HMT inh	ALR inh	CASP6 VEID inh	HIV Env fusion	F508del corr	PglD inh SP
O=C(Nc1ccccc1)N1C[C@H]2[C@@H](c3ccccc31)[C@H](CO)N2Cc1ccccc1	0	-	-	0	-	0	-
COc1cc(C(=O)N2CCC(C(N)=O)CC2)ccc1OCc1c(C)noc1C	-	0	0	0	0	9.4	-
Cn1ncc(C(=O)Nc2ccc(OC(F)(F)F)cc2)c1-n1cccc1	21	0	0	0	0	0	0
Cc1ccccc1C(=O)Nc1ccc(N2CCCC2)cc1	0	0	92.3	0	0	0	-
COc1cccc(/C=C2\Oc3cc(OCC(=O)N4Cc5ccccc5C[C@H]4C(=O)O)ccc3C2=O)c1	0	-	99	-	-	-	-
O=C(NCc1ccco1)Oc1ccccc1	21	0	0	-	0	-	0
O=C(N[C@@H]1C=C[C@@H](CC(=O)N2CCCCC2)O[C@@H]1CO)c1cccc(F)c1	0	-	-	0	0	0	-
Cc1c(NC(=O)c2ccc(S(=O)(=O)N(C)c3ccccc3)cc2)c(=O)n(-c2ccccc2)n1C	0	0	0	0	0	0	-
CC(=O)N1C[C@@H]2[C@H](c3ccccc31)[C@@H](CO)N2C(=O)c1ccc(F)cc1	0	-	-	0	-	0	-
CCC(=O)OCC(=O)N=c1sccn1Cc1ccccc1Cl	0	0	0	0	0	0	-
Cc1noc(C)c1NC(=O)Nc1ccc2c(c1)CC(=O)N([C@H](C)CO)C[C@H](C)[C@@H](CN(C)C(=O)Nc1ccc(F)cc1)O2	0	-	-	0	0	0	-
C=CCOC(=O)[C@@H]1[C@H]2C(=O)O[C@H](c3ccccc3)[C@H](c3ccccc3)N2[C@H](c2ccc(OCCOC(=O)[C@H]3C[C@H]4C(=O)N5CCC[C@H]5C(=O)N4[C@H]3c3ccc(O)cc3)cc2)[C@@]12C(=O)Nc1ccccc12	0	-	-	0	0	0	-
CC1C/C(=C/c2ccncc2)C(=O)/C(=C/c2ccncc2)C1 (stereo unspecified)	0	-	0	0	81.4	0	-
C[C@H](CO)N1C[C@H](C)[C@@H](CN(C)S(=O)(=O)c2cn(C)cn2)Oc2c(NC(=O)C3CCOCC3)cccc2C1=O	0	-	-	0	-	0	-
COc1cc(/C=N/NC(=O)C2(O)c3ccccc3-c3ccccc32)ccc1O	0	0	99	0	-	0	-
O=C(NCc1cccnc1)C1CC(c2cccc(Br)c2)=NO1 (stereo unspecified)	23	0	-	0	0	0	0
CCOC(=O)c1c(C)[nH]c(/C(C)=N/O)c1C	0	0	0	0	-	-	-
O=[N+]([O-])c1ccc(O)c(C=Nc2cccc3ncccc23)c1	23	0	0	0	0	0	0
COc1ccc(-c2ccc(=O)n(Cc3ccccc3)n2)cc1	0	0	0	0	0	0	-
CC(c1ccccc1)n1c(CO)nc2ccccc21 (stereo unspecified)	67	0	0	0	0	0	0
Cc1ccc([N+](=O)[O-])c(C(=O)Nc2cccnc2Cl)c1	21	0	0	0	0	0	0
COc1ccc(OC)c(CCNC(=O)CS(=O)(=O)Cc2nc(-c3ccc(C)cc3)oc2C)c1	0	0	0	0	0	-	-
O=C(Oc1ccc(/C=N/n2cnnc2)cc1)c1cccc([N+](=O)[O-])c1	-	0	0	0	0	0	-
CCCN1C[C@H](C)[C@@H](OC)CN(C)C(=O)c2cc(NS(C)(=O)=O)ccc2OC[C@H]1C	0	-	-	-	0	0	-
c1ccc2c(c1)oc1c(Nc3ccc(CN4CCOCC4)cc3)ncnc12	20	0	0	-	-	-	0
SMILES	PglD DTNB	NSD2 HMT inh	ALR inh	CASP6 VEID inh	HIV Env fusion	F508del corr	PglD inh SP
COC(=O)C[C@H]1CC[C@@H]2[C@H](COC[C@@H](O)CN2C(=O)Nc2cccc(F)c2)O1	0	-	-	0	0	0	-
Cc1ccc2nc(/C(C#N)=N/O)[nH]c2c1	38	0	0	-	-	-	0
CC(=O)c1cccc(NC(=S)NNC(=O)c2ccc(C)c([N+](=O)[O-])c2)c1	0	0	0	0	0	0	-
CC(C)(C)OC(=O)NCCCC[C@H](NC(=O)c1[nH]cnc1C(=O)Nc1ccc(CNC(=O)OC(C)(C)C)cc1)C(=O)OC(C)(C)C	-	-	0	0	72	0	-
CSc1ccc(/C=C/C(=O)N2CCCN(C)CC2)cc1	-	0	99	0	0	0	-
COCC(=O)Nc1ccc2c(c1)C(=O)N(C)C[C@@H](OC)[C@@H](C)CN(Cc1ccccc1)[C@@H](C)CO2	0	-	-	0	0	0	-
COC(=O)[C@H]1[C@H](CO)[C@H]2Cn3c(ccc(/C=C/c4ccccc4)c3=O)[C@H]2N1C(=O)C1CCCC1	0	-	-	0	0	-	-
O=C(CSc1nnc(CNC(=O)c2c(F)cccc2Cl)o1)Nc1ccccc1	0	0	0	-	-	-	-
O=C(O)CC1(CC(=O)Nc2ccc3c(c2)C(=O)OC3)CCCCC1	21	0	0	0	0	0	0
CCCCn1c(SCC(=O)N2CCCCC2)nc2cc(S(N)(=O)=O)ccc21	45	0	0	-	0	-	0
CCN(CC)S(=O)(=O)c1ccc(NS(=O)(=O)c2cccc(C)c2)cc1	25	0	0	-	0	-	0
Cc1c(NC(=O)C2C3C=CC(C3)C2C(=O)O)c(=O)n(-c2ccccc2)n1C (stereo unspecified)	-	0	0	36	-	0	-
CCOc1ccccc1OCC(=O)Nc1ccc2[nH]c(=O)[nH]c2c1	0	-	-	0	0	0	-
COC(=O)[C@]12C[C@H](CC(=O)NCc3ccccc3)C(=O)N(Cc3ccccc3)C1=C[C@H](C(C)(C)C)O[C@@H]2C	-	-	-	0	0	0	-
Cc1cc(NC(=O)Nc2ccccc2F)ccc1Br	40	0	0	0	0	0	0
CN(C)c1ccc(C(=O)NN2C(=O)c3ccccc3C2=O)cc1	0	-	0	0	0	0	-
CC(C)(C)NC(=O)COC(=O)c1ccccc1Nc1ccc(SC(F)F)cc1	20	0	-	-	0	-	?
c1ccc(C[n+]2cccc3c4ccccc4ccc32)cc1	0	0	0	-	-	-	-
Cc1ccccc1-c1cnc2c(c1)C(=O)N([C@H](C)CO)C[C@H](C)[C@H](CN(C)C(=O)c1cccnc1)O2	0	-	-	0	0	0	-
COc1ccc(Cl)cc1NC(=O)Nc1cnccn1	-	0	0	0	70.8	0	-
CCC(OC(=O)CNS(=O)(=O)c1ccccc1)C(=O)c1ccccc1 (stereo unspecified)	20	0	0	0	0	0	0
COc1ccc(N2C(=O)CC(Nc3ccc(N4CCOCC4)cc3)C2=O)c(OC)c1 (stereo unspecified)	0	0	98.4	0	0	-	-
COC(=O)/C=C/C(=O)Nc1cccnc1	0	0	95	-	-	-	-
CN1C(=O)c2cc(NC(=O)c3ccc(F)cc3)ccc2OC[C@@H]2O[C@H](CC(=O)NCC3CCCCC3)CC[C@@H]21	0	-	-	0	0	0	-
COc1ccc(C(CNc2ccc(S(C)(=O)=O)cc2[N+](=O)[O-])N(C)C)cc1OC (stereo unspecified)	23	0	0	-	0	0	0
